About 83,000 compounds went through this panel and 20% of them were active in at least one assay; those are over-represented in the sample as a whole.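 Interpretation: 100, growth as untreated; towards 0, rising growth inhibition; 0, no net growth; 0 to -100, cell death. Compounds scoring below 10 were considered active.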 Values without a mark were called inactive. Activity calls are given as the source filed them.
Experiments:
Experiment in all cases: NCI-60 one-dose screen, 48 h (100 = growth as untreated, 0 = no growth, -100 = all killed)
Details in all cases: 10 µM unless noted
NCI-H23 lung = tested on: NCI-H23 lung
NCI-H226 lung = tested on: NCI-H226 lung
NCI-H322M lung = tested on: NCI-H322M lung
HOP-62 NSCLC = tested on: HOP-62 NSCLC
NCI-H460 lung = tested on: NCI-H460 lung
HOP-92 NSCLC = tested on: HOP-92 NSCLC
NCI-H522 lung = tested on: NCI-H522 lung
A549/ATCC NSCLC = tested on: A549/ATCC NSCLC
786-0 renal = tested on: 786-0 renal
COLO 205 colon = tested on: COLO 205 colon
DU-145 prostate = tested on: DU-145 prostate
K-562 leukemia = tested on: K-562 leukemia
MALME-3M melanoma = tested on: MALME-3M melanoma
MDA-MB-231 breast = tested on: MDA-MB-231 breast
RXF 393 renal = tested on: RXF 393 renal
SF-268 CNS = tested on: SF-268 CNS
SF-295 CNS = tested on: SF-295 CNS
SF-539 CNS = tested on: SF-539 CNS
UACC-257 melanoma = tested on: UACC-257 melanoma
M14 melanoma = tested on: M14 melanoma

SMILES | growth (NCI-H23 lung) [%] | growth (NCI-H226 lung) | growth (NCI-H322M lung) [%] | growth (HOP-62 NSCLC) | growth (NCI-H460 lung) | growth (HOP-92 NSCLC) | growth (NCI-H522 lung) | growth (A549/ATCC NSCLC) [%] | growth (786-0 renal) | growth (COLO 205 colon) | growth (DU-145 prostate) [%] | growth (K-562 leukemia) | growth (MALME-3M melanoma) | growth (MDA-MB-231 breast) | growth (RXF 393 renal) | growth (SF-268 CNS) [%] | growth (SF-295 CNS) | growth (SF-539 CNS) | growth (UACC-257 melanoma) | growth (M14 melanoma)
O=C1Nc2c(ccc(Cl)c2Cl)/C1=C\c1ccc(C(F)(F)F)cc1 | 68.8 | 59.1% | 75.5 | 87.3% | 89.7% | 57.8% | 76.4% | 84.1 | 90.7% | 100% | 97.3 | 32.8% | 96.5% | 81.9% | 77.4% | 91.6 | 77.2% | 88.1% | 97.5% | 98%
COc1cc(/C=C/c2cc(/C=C/c3ccc(O)c(OC)c3)n(-c3c(Cl)cccc3Cl)c(=O)n2)ccc1O | 29 | 48.8% | 72.7 | 50.6% | 70.8% | 78.7% | 9.89% (active) | 44.1 | 29.7% | 71.8% | 28.7 | 9.21% (active) | 58.8% | 29% | -11.8% (active) | 19.9 | 75.4% | 3.35% (active) | 41.1% | 7.71% (active)
COC(=O)c1cccc(NC(=O)c2ccc(-c3cccc(N)c3)o2)c1 | 97.5 | 85.8% | 101 | 104% | 102% | 106% | 81.8% | 100 | 109% | 112% | 110 | 94.9% | 91.1% | 99.4% | 102% | 100 | 98.4% | 92.6% | 112% | 112%
N#CCCN=Nc1c(O)[nH]c2ccc(F)cc12 | 96.3 | 96.1% | 103 | 98.6% | 101% | 101% | 85% | 111 | 94.1% | 118% | 106 | 119% | 99.2% | 102% | 103% | 96.5 | 101% | 105% | 118% | 98%
CCn1c(O)c(/C=N/NC(=O)C(C)c2ccc(CC(C)C)cc2)sc1=S (stereo not given) | 39.2 | 31.1% | 37.6 | 22.9% | 7.24% (active) | 39.9% | -11.6% (active) | 21.8 | 17.8% | 15.3% | 22.1 | 9.15% (active) | 64.3% | 35.4% | 9.92% (active) | 32.9 | 15.8% | -13.5% (active) | 51.9% | 6.26% (active)
COc1ccc(-c2cc(NC(=O)Nc3ccc4ncsc4c3)no2)cc1 | 100 | 101% | 107 | 111% | 99.9% | 105% | 88.3% | 103 | 99.1% | 125% | 108 | 101% | 112% | 103% | 129% | 105 | 89.1% | 102% | 115% | 106%
CCN(CC)c1ccc(-c2cc(-c3cc(OC)c(OC)c(OC)c3)nc(N3CCOCC3)c2C#N)cc1 | 56.2 | 8.07% (active) | 52.9 | -40.5% (active) | -1.44% (active) | -1.28% (active) | -15.6% (active) | 21.5 | 0.298% (active) | 5.62% (active) | 38.8 | 1.69% (active) | -12.6% (active) | -10.9% (active) | -9.31% (active) | 39.6 | -54.6% (active) | 35.6% | -23.5% (active) | -53.9% (active)
Nc1ccn(-c2ccc(Br)cc2)c(=O)n1 | 88.8 | 128% | 120 | 102% | 105% | 74.6% | 88.5% | 107 | 102% | 198% | 101 | 76.2% | 124% | 104% | 137% | 109 | 79.3% | 94.1% | 127% | 104%

Reference: PubChem BioAssay (NCI)
